Data taken from the supplement of paper PMC3334620.
The full ranking holds about 33,000 sequences; the median of “E-score (-0.5 to 0.5)” is about -0.054, and the highest 2% start at about 0.39. The sample as a whole holds a higher share of the highest values than the screen did.

biological target: Ylr278c (UniProt Q05854); assay: PBM E-score (8-mer binding enrichment) (E-score (-0.5 to 0.5)); higher = stronger / more preferred TF binding; conditions: protein concentration: 200 nM; construct: GST-DNA-binding domain
Sequence of UniProt Q05854 (Q05854 whole entry, the tested form may be a part): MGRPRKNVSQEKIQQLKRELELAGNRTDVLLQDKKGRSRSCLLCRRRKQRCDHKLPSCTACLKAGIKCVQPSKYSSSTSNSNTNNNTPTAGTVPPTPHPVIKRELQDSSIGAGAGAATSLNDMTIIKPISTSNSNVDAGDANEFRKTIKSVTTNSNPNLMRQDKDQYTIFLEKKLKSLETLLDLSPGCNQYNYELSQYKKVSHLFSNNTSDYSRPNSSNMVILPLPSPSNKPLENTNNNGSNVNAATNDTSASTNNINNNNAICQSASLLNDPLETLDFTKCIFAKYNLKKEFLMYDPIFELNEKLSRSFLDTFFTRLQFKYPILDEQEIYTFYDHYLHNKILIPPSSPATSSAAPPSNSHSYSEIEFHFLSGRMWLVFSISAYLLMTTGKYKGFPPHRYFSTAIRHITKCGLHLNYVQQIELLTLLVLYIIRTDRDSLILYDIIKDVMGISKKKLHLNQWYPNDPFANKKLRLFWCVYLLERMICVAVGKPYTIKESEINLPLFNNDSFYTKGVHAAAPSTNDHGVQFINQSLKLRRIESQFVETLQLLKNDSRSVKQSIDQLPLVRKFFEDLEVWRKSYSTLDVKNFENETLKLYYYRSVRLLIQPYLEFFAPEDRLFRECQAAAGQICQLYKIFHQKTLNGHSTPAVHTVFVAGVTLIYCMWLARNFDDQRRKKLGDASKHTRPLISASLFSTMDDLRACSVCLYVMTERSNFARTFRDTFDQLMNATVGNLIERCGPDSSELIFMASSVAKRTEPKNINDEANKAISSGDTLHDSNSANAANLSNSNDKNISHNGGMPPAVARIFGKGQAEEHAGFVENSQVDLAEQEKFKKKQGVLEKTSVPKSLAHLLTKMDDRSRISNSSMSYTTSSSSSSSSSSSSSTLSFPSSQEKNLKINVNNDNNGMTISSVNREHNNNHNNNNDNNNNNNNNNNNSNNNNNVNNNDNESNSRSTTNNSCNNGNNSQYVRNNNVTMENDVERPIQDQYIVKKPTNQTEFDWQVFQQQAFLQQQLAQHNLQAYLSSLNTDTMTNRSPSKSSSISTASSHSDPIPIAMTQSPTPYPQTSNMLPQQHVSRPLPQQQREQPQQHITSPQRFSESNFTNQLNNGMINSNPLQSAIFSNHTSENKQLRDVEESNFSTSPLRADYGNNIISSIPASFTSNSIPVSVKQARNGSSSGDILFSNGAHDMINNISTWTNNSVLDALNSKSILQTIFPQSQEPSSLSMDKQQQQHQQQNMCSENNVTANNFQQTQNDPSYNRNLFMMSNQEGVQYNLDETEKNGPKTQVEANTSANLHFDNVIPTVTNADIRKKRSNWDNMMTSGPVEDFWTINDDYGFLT
Experimental: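 Universal 'all 10-mer' protein binding microarrays (Agilent AMADID 015681) probed with GST-tagged S. cerevisiae TFs (full-length or DBD) made by in vitro transcription/translation (PURExpress), about 100-200 nM. Bound TF was detected with fluorescent anti-GST. Each ungapped 8-mer (which stands for itself and its reverse complement) is scored by the PBM enrichment score (E-score), a modified Wilcoxon-Mann-Whitney statistic from -0.5 to +0.5, computed with the Universal PBM Analysis Suite. Scale: above 0.35 generally sequence-specific binding.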

Sequence	PBM E-score
CCGGACTC	0.43
GCAAGTGC	-0.274
CATCCCAC	-0.135
AGGCCGGA	0.419
ATCTCCGG	0.493
GTCGGACA	0.386
AAGTCCGG	0.481
CTCCGCCC	0.457
AACATAGC	-0.0617
AGCATAGG	-0.11
TATCCTGA	-0.121
CCGGATCA	0.385
AGTCGGCG	0.215
GGACCAAA	0.187
ATTCCCGA	0.338
CGAAAGCG	-0.00844
GGCTAGAA	0.0303
CCGGGGAA	0.399
ATTCGGGC	0.18
ATAGAGAC	-0.248
CGGAGAGC	0.389
TAGGAGCA	-0.184
GCGCGGAA	0.387
ATAGAGAG	-0.283
AGGGGTTC	0.0104
GCGGAGTA	0.449

Sequence	PBM E-score
AAACCCGG	0.428
AATCCGGA	0.466
TGGAGACA	-0.227
ACGGAGGC	0.302
ACCGGAAT	0.389
CGGATTTA	0.451
CCTCCGCA	0.359
CATCCCCG	0.396
TATTCGGA	0.408
CTCCGCAG	0.418
AGATCCGC	0.37
ACTGTTGC	0.0649
ATCTCCCC	-0.00596
CCGCGGGA	0.393
CCTCTCCG	0.333
GATTCGAA	0.102
GGCATCTA	-0.0448
GATAGTCA	-0.0752
AAGCGTCT	-0.176
AGGAGATA	-0.016
CTCGTTCC	0.165
ACGTACTG	-0.138
CACTCCGG	0.46
GGGAGAGA	-0.201
ATTCCAGC	-0.104
AATTCGGG	0.215

Sequence	PBM E-score
AATCCACA	-0.0935
ATCTAACG	0.0888
AAGCTCTG	-0.356
CTTCATGC	-0.0885
ACTCCGCA	0.452
CAACGCCG	0.318
CTCGCGTC	0.0578
ATACCCCG	0.401
CCTAGCAG	-0.268
ACTCCGAG	0.478
ATCAGAGC	-0.0306
TATCCTCA	-0.0486
AACTCCCA	0.155
CTCTCTTA	-0.169
CTCGGCGA	0.354
ATCTAGTG	-0.173
TAGCCATA	-0.329
AGGACCGC	0.227
CGGATCCG	0.438
CTTTTGCC	0.093
CAGTAGCG	0.0152
GCGTCGAA	-0.0135
CCTCGGAA	0.39
ACGGACAA	0.355
ATCCGTGA	0.244
CTGGCGGA	0.183

Sequence	PBM E-score
AGCGAAGG	-0.0577
ACCGAGAA	0.109
GCTCCAAA	-0.172
CCGGAACC	0.402
GCGACGGA	0.313
CATGCTGC	-0.0378
CATCACGC	0.0744
CAGAATCG	0.00258
ATGCCGGG	0.336
CATGCCGG	0.368
AGGCATTA	-0.134
GCTCCGTA	0.405
CCTTGAAC	-0.189
GGGCATTA	-0.0729
GACGGTAA	0.127
CGCCCAAC	0.0317
GTCGGGAA	0.201
CTCCGTCC	0.449
ATCCATCA	-0.135
CCCTCGGC	0.207
AGCTAAGC	-0.164
GTTCTTCA	-0.192
GCCGAACA	0.21
AGTGGTGG	-0.158
CATTTCCA	-0.0597
CCTTCGAG	-0.0791

Sequence	PBM E-score
AAGTCGCT	-0.163
CGGCCGCA	0.249
AGGAGCTA	-0.144
CGTCAGAA	-0.25
CATGAAGG	-0.145
CCACCGGG	0.329
CTGAACCC	-0.0929
CCACTCCA	-0.0346
ATCTCCCA	0.0776
AGACAGTC	-0.129
ATTCCAGA	0.0166
GCCGGGAC	0.255
CAACTTAG	0.0176
CTCTACTA	-0.245
GCTTCTAC	-0.123
CCCGGAAG	0.39
GACTGCGA	0.0431
GCCTCATA	-0.00634
CATTTCCG	0.406
ATTTGTCA	-0.182
CCACAATC	0.0776
ACATCAGC	-0.0321
AATGCGAG	0.00781
GCGGAGAC	0.4
CACTCCGA	0.454
GTTGCTTA	-0.107

Sequence	PBM E-score
AATCCTAT	0.181
AATCCCCA	-0.0702
TCCGGACA	0.456
AGACCGAT	0.163
AGCTTAAG	-0.229
ATTGTAGG	-0.0526
GGCCGGCC	0.372
ATGCACCG	0.178
ACTGTTTC	-0.0349
CATGGCAC	0.133
ATAACTTG	-0.14
AGTCTCCA	-0.312
AAATCCCG	0.426
GACTCCTA	-0.191
ACCGGAGA	0.475
CCATAAGC	-0.105
GTTCGCAA	-0.0313
CGTGGCCC	-0.0746
CCAAAGCA	-0.107
CAATCGGA	0.425
ACTCCTCA	-0.21
ACTCCGAA	0.484
GCAGTTCC	0.169
CGGGCCCA	0.091
AGGTTCAG	0.0375
ACCCGGAT	0.238

Sequence	PBM E-score
ATGCCGCG	0.304
ACCCCGGT	0.385
CGCTCCCA	0.0833
CCCACCAG	-0.212
AAGACGTA	-0.154
GGGGAGAC	0.0986
TCCGAGGA	0.401
AAGCTCCT	-0.0423
CGGAACAA	0.427
GTCCGTAA	0.331
CCGCGGGC	0.367
CCACTCCG	0.437
CTGACATC	-0.0317
AGGCTCCA	-0.133
GCCCGGGA	0.341
GATTCGGA	0.363
CAACTAAA	-0.0258
AAAAGGTG	-0.196
GATCCGCC	0.276
ACCGGAAC	0.428
CACCCGGA	0.365
AAGACAGC	-0.0488
GAATGCGC	0.182
ACGCAAAG	-0.0959
GTTTCGGA	0.4
AATTCAAT	-0.026

Sequence	PBM E-score
CGACCCCG	0.247
GTCCCTAA	-0.0663
GACTGCTA	-0.277
AGACACCT	-0.185
ACATTGAG	-0.114
AAATCCTA	0.0982
ATGGAGTC	0.0654
CGAAAGTA	0.00237
TAGCCACA	-0.289
ATTTATCC	0.163
GTGGCGGA	0.35
CAGGACCG	0.0623
TGGAGGAA	-0.131
ACTAGAAT	-0.0455
CTCTGTTC	-0.0823
CGCCTCCG	0.398
AGGATTTA	0.00139
AAACTCTG	-0.126
CGGAGAAA	0.477
AGGCCTAC	-0.167
GAATGCAA	0.00843
GATGACGC	-0.146
GGAGCTCC	0.348
ATGCTCCC	-0.0848
CTTCTAGA	-0.215
AAAAGCCC	0.151

Sequence	PBM E-score
AGGAGCAA	-0.0147
ATCTTCGG	0.303
CCCACCGG	0.41
ACTCATGG	-0.191
ACCCCGAA	0.392
AATTTCGT	-0.0607
CTTTGGTA	-0.0286
CCGGGGTA	0.408
CCGGCGCC	0.422
ACGATCCG	0.283
GCCCCGAA	0.301
GGGATTTA	0.287
ACCGGTAA	0.297
CGCGGAAC	0.368
AAATCGGA	0.43
CCCGGGAG	0.294
ACTCCTGG	-0.0351
TCCCTCAA	-0.106
TGGGAGAA	-0.208
ACGGACGA	0.177
TTCGAAAA	0.0013
GCTTGTTA	0.0864
ACCGGCGT	0.3
GCCTCCGA	0.398
AGGACAAA	-0.0109
CACGGAAC	0.276

Sequence	PBM E-score
ATTGATCC	0.282
ATTGCATC	-0.105
ACGCGAGA	-0.171
ATCCAGTA	-0.111
GTCCGGTA	0.366
CTCGGAAC	0.381
CTCCCAGC	-0.0468
GATTCCGC	0.355
AGGCGGAT	0.237
CGGAAAAA	0.446
AGGGCGGA	0.385
ACCCCGAC	0.39
AGCCAGCC	-0.18
AATCGGAA	0.416
ACCCCGGA	0.445
AATCCGCA	0.316
AATCTATG	-0.0536
TAATCGTA	-0.186
AAGGTGGG	-0.161
ACTCCCGG	0.396
AGAGATGC	-0.0846
GCCGAAAA	0.359
TGTTGAAA	-0.0138
ATATTCCC	0.277
CGAACTCG	0.0307
TAATCGAA	-0.0147

Sequence	PBM E-score
TCTTATCA	0.0183
ACGGACAG	0.043
TCGGACGA	0.271
GTGAGATA	0.052
CGGGGTTC	0.401
CATCGGCG	0.304
GCCCTTCC	-0.0379
ATAAGTGA	-0.229
CGATCGGC	0.282
CTGGAATC	-0.0172
CAGCTCCG	0.426
GCGTCCGA	0.292
CGTTTTGA	-0.142
AGAGCTAA	-0.171
AGGACTTA	-0.0757
AGTCCAAA	-0.107
TACGGACA	0.257
AGCCGGCT	0.247
ATTTTCCA	0.0304
GGAAGTTA	0.204
CGGACAAG	0.383
CATCCGGC	0.354
GAGCGCGC	0.182
CGGAGGTC	0.443
AAGTCCGC	0.46
GTATCGCA	-0.0427

Sequence	PBM E-score
TCAATTCA	-0.0799
ACTCCCAT	-0.16
ACGGCCGG	0.33
CTGAGATC	-0.196
AACCCTAA	-0.0663
GCCGGGCA	0.304
CAAATCCG	0.381
CTACTTTC	-0.0554
ACCAAGAG	-0.29
CGTCCAGC	-0.233
GCCCGAAC	0.215
CAAGTGCA	-0.362
CCGGCCGG	0.461
CTACACGC	-0.235
GTTCAGGA	-0.0137
CGGACATC	0.421
CACCGGGC	0.304
CCCGAAGA	0.156
CCTCGGAC	0.374
CGAGACCG	0.233
GCGGGATA	0.266
CCCCCGAA	0.184
ATAAATAT	0.106
CAGTCCGG	0.367
CCCCGGTC	0.368
AATACCGT	0.211

Sequence	PBM E-score
ACCTCGCT	-0.0554
AATCCGGG	0.417
AAGGAGTA	-0.0326
CCGCCTCC	0.283
CGGTTGCC	0.109
AGTGAGGA	-0.255
GGCCGGGA	0.325
ACAATCGA	-0.178
CGGAATTC	0.464
ACATCCGT	0.162
GCCGGAAA	0.428
AACATGAC	-0.0624
CAGGACTG	-0.287
CAGGCTGG	-0.0868
ACTCGGAC	0.383
GGTTGGCA	-0.173
CGGACCGA	0.409
CGGATCGA	0.19
CCCATAAG	0.0166
TCGGACCA	0.379
GGAACTCA	0.189
TCATCGCA	-0.0812
ATTATCCC	0.0767
ACTCCGTC	0.459
GGACCGCA	0.238
AGGTTGGG	-0.122

Sequence	PBM E-score
TGCTCTAA	-0.211
CATCCGCA	0.191
TAAGTATA	-0.0135
GTCTCCGA	0.417
AACCAGGG	-0.155
ACCGGCCA	0.169
CGTGAATA	-0.00311
CCGCCGCC	0.304
AGCCGGAG	0.455
TGCGGAAA	0.334
CCAGTCCA	-0.17
CGGCCTTA	0.352
CCCGGACA	0.405
